From PMC11006913
Substitutions are numbered along the chain they refer to.

How the values were obtained:
Experiment in all cases: PBM; 200 nM protein, PBS
Details in all cases: dsDNA, one strand shown
[1] = target: T1, PAX4 (Homo sapiens, UniProt O43316 9-242)
T1 sequence: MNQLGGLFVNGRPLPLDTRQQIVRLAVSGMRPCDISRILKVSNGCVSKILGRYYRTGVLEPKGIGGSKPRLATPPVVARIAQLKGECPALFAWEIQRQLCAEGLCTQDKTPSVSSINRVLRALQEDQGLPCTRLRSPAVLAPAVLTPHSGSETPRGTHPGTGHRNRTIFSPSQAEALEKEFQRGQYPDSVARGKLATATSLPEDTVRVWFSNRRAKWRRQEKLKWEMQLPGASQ

[2] = target: ALX3 (Homo sapiens, UniProt O95076 139-225, N203Q)
[3] = target: ALX3 (Homo sapiens, UniProt O95076 139-225)
[4] = target: ALX3 (Homo sapiens, UniProt O95076 139-225, N203S)
[5] = target: T2, VENTX (Homo sapiens, UniProt O95231 78-163, Y115F)
T2 sequence: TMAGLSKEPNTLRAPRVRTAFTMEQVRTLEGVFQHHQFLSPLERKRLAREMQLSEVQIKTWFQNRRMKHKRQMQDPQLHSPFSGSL

[6] = target: PITX2 (Homo sapiens, UniProt Q99697 72-157)
[7] = target: T3, PAX4 (Homo sapiens, UniProt O43316 9-242, F177V)
T3 sequence: T1 sequence with F169V

[8] = target: T4, PAX4 (Homo sapiens, UniProt O43316 9-242, F177Y)
T4 sequence: T1 sequence with F169Y

[9] = target: T5, PAX4 (Homo sapiens, UniProt O43316 9-242, R227W)
T5 sequence: T1 sequence with R219W

[10] = target: T6, SIX6 (Homo sapiens, UniProt O95475 114-200, T165P)
T6 sequence: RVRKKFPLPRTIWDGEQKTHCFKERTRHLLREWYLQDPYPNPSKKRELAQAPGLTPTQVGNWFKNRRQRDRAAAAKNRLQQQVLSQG

[11] = target: T7, SIX6 (Homo sapiens, UniProt O95475 114-200, L167M)
T7 sequence: T6 sequence with P52T, L54M

[12] = target: T8, NKX2-4 (Homo sapiens, UniProt Q9H2Z4 175-261)
T8 sequence: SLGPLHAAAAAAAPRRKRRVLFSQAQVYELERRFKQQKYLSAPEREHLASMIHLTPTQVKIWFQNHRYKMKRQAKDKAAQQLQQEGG

[13] = target: T9, SIX6 (Homo sapiens, UniProt O95475 114-200, L143M)
T9 sequence: T6 sequence with L30M, P52T

[14] = target: T10, SIX6 (Homo sapiens, UniProt O95475 114-200, T165I)
T10 sequence: T6 sequence with P52I

[15] = target: VAX1 (Homo sapiens, UniProt Q5SQQ9 86-172)
[16] = target: VAX1 (Homo sapiens, UniProt Q5SQQ9 86-172, T142I)
[17] = target: VAX1 (Homo sapiens, UniProt Q5SQQ9 86-172, K157R)
VAX1 (Homo sapiens, UniProt Q5SQQ9 86-172, K157R), sequence (Q5SQQ9 86-172 K157R): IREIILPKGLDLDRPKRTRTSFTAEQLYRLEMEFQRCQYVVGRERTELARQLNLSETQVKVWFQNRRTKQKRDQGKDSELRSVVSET

ALX3 (Homo sapiens, UniProt O95076 139-225, N203Q), sequence (O95076 139-225 N203Q): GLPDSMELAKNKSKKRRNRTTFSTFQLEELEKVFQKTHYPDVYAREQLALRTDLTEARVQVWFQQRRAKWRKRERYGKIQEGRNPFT
VAX1 (Homo sapiens, UniProt Q5SQQ9 86-172), sequence (Q5SQQ9 86-172): as the sequence (Q5SQQ9 86-172 K157R) above, with R72K counted along it
VAX1 (Homo sapiens, UniProt Q5SQQ9 86-172, T142I), sequence (Q5SQQ9 86-172 T142I): as the sequence (Q5SQQ9 86-172 K157R) above, with T57I, R72K counted along it
ALX3 (Homo sapiens, UniProt O95076 139-225, N203S), sequence (O95076 139-225 N203S): as the sequence (O95076 139-225 N203Q) above, with Q65S counted along it
ALX3 (Homo sapiens, UniProt O95076 139-225), sequence (O95076 139-225): as the sequence (O95076 139-225 N203Q) above, with Q65N counted along it

How did the binding signal [1] turn out when TCTTATCA was run?
Its binding signal is 10.6 upbm affinity estimate (log intensity, higher = more binding, comparable within an allelic series).

And the binding signal [2]?
Its binding signal is 8.33 upbm affinity estimate (log intensity, higher = more binding, comparable within an allelic series).

And the binding signal [3]?
Its binding signal is 9.29 upbm affinity estimate (log intensity, higher = more binding, comparable within an allelic series).

What about the binding signal [4] of the same sequence?
Its binding signal is 8.36 upbm affinity estimate (log intensity, higher = more binding, comparable within an allelic series).

For ATCGATCA, which binding signal [5] is on record?
The binding signal was 9.96 upbm affinity estimate (log intensity, higher = more binding, comparable within an allelic series).

How did the binding signal [1] turn out when CGTGTAAA was run?
The binding signal was 10.4 upbm affinity estimate (log intensity, higher = more binding, comparable within an allelic series).

What does the source list for TCTGATCA?
binding signal [1]: 10.5 upbm affinity estimate (log intensity, higher = more binding, comparable within an allelic series); binding signal [6]: 9.44 upbm affinity estimate (log intensity, higher = more binding, comparable within an allelic series); binding signal [7]: 9.89 upbm affinity estimate (log intensity, higher = more binding, comparable within an allelic series); binding signal [8]: 9.94 upbm affinity estimate (log intensity, higher = more binding, comparable within an allelic series); binding signal [9]: 9.94 upbm affinity estimate (log intensity, higher = more binding, comparable within an allelic series)

Which binding signal [10] does the source give for GGGGATCA here?
The binding signal was 9.12 upbm affinity estimate (log intensity, higher = more binding, comparable within an allelic series).

For CCGATACC, which binding signal [10] is on record?
Its binding signal is 9.05 upbm affinity estimate (log intensity, higher = more binding, comparable within an allelic series).

What about the binding signal [11] of the same sequence?
The binding signal was 10 upbm affinity estimate (log intensity, higher = more binding, comparable within an allelic series).

With GAGGGATC as the sequence, how does the binding signal [10] read?
The binding signal was 9.26 upbm affinity estimate (log intensity, higher = more binding, comparable within an allelic series).

Which binding signal [5] does the source give for AAATCGGT here?
Its binding signal is 9.94 upbm affinity estimate (log intensity, higher = more binding, comparable within an allelic series).

Which binding signal [10] does the source give for CAGGGATC here?
Its binding signal is 9.11 upbm affinity estimate (log intensity, higher = more binding, comparable within an allelic series).

GAGGATCC was tested. Which binding signal [10] did it give?
Its binding signal is 9.19 upbm affinity estimate (log intensity, higher = more binding, comparable within an allelic series).

How did the binding signal [10] turn out when ACGATCCG was run?
The binding signal was 9.21 upbm affinity estimate (log intensity, higher = more binding, comparable within an allelic series).

And the binding signal [11]?
Its binding signal is 9.98 upbm affinity estimate (log intensity, higher = more binding, comparable within an allelic series).

With GGGATCCA as the sequence, how does the binding signal [10] read?
The binding signal was 9.27 upbm affinity estimate (log intensity, higher = more binding, comparable within an allelic series).

For GACGATCC, which binding signal [10] is on record?
Its binding signal is 9.26 upbm affinity estimate (log intensity, higher = more binding, comparable within an allelic series).

TAGTCACA was tested. Which binding signal [1] did it give?
Its binding signal is 10.1 upbm affinity estimate (log intensity, higher = more binding, comparable within an allelic series).

For CCGATTTA, which binding signal [5] is on record?
Its binding signal is 9.97 upbm affinity estimate (log intensity, higher = more binding, comparable within an allelic series).

For ACCGATCA, which binding signal [5] is on record?
The binding signal was 9.96 upbm affinity estimate (log intensity, higher = more binding, comparable within an allelic series).

With GGATCGGA as the sequence, how does the binding signal [10] read?
Its binding signal is 9.23 upbm affinity estimate (log intensity, higher = more binding, comparable within an allelic series).

Which binding signal [10] does the source give for GCGGATCC here?
Its binding signal is 9.05 upbm affinity estimate (log intensity, higher = more binding, comparable within an allelic series).

How did the binding signal [10] turn out when ACCGGATC was run?
Its binding signal is 9.31 upbm affinity estimate (log intensity, higher = more binding, comparable within an allelic series).

What does the source list for ATCGATCG?
binding signal [1]: 10.5 upbm affinity estimate (log intensity, higher = more binding, comparable within an allelic series); binding signal [7]: 10 upbm affinity estimate (log intensity, higher = more binding, comparable within an allelic series); binding signal [8]: 10.1 upbm affinity estimate (log intensity, higher = more binding, comparable within an allelic series)

How did the binding signal [1] turn out when ATTTTTAC was run?
Its binding signal is 10.5 upbm affinity estimate (log intensity, higher = more binding, comparable within an allelic series).

For AGGGGTCA, which binding signal [12] is on record?
The binding signal was 11.2 upbm affinity estimate (log intensity, higher = more binding, comparable within an allelic series).

With ATATACCC as the sequence, how does the binding signal [13] read?
The binding signal was 10.9 upbm affinity estimate (log intensity, higher = more binding, comparable within an allelic series).

What about the binding signal [14] of the same sequence?
Its binding signal is 11 upbm affinity estimate (log intensity, higher = more binding, comparable within an allelic series).

Which results are given for AATTGCGA?
binding signal [15]: 9.89 upbm affinity estimate (log intensity, higher = more binding, comparable within an allelic series); binding signal [16]: 9.67 upbm affinity estimate (log intensity, higher = more binding, comparable within an allelic series); binding signal [17]: 9.62 upbm affinity estimate (log intensity, higher = more binding, comparable within an allelic series)
